Bioassay records from PubChem.
ELG1 genotoxic: induces genotoxicity in HEK293T cells with luciferase-tagged ELG1; HEK293T ELG1-luciferase reporter, luminescence, 16 h; Potency, µM (highest dose often 46 µM), actives largely listed as activators; 1.3% of 330,000 active; AID 504466; also: nearly all actives have a fitted effect of over 60% in size
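DMSO vehicle served as control against compound-treated ELG1-luciferase HEK293T cells; exposure lasted 16 hr at 37 °C and 5% CO2, followed by ONE-Glo luminescence detection after 30 min.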
FLuc modulator: inhibits or activates purified firefly luciferase, miR-21 counter-screen; purified FLuc, Km substrates, luminescence inhibition; Potency, µM (titrated, usually from 57.5 µM), hits mostly inhibitors; 6.9% of 360,000 active; AID 588342; also: nearly all actives have a fitted effect of over 55% in size
Target sequence (P08659 whole entry, looked up): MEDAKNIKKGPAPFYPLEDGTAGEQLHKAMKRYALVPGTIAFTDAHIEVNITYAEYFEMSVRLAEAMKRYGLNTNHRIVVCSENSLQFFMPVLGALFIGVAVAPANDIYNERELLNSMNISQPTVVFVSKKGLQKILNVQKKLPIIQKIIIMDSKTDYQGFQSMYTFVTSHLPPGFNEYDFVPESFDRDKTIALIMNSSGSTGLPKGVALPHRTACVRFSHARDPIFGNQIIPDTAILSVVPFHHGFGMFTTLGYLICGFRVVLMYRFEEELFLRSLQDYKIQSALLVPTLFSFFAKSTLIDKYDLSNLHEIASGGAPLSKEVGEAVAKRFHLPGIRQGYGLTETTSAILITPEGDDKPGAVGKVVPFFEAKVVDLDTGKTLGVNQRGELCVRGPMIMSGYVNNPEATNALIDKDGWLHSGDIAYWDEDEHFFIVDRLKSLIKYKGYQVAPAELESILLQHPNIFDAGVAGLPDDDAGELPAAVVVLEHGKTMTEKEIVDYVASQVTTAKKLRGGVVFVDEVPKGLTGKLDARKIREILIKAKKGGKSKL
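Biochemical qHTS of compounds, final roughly 60 µM downward over six points, against 10 nM purified firefly luciferase using Km concentrations of substrates (10 uM D-luciferin, 10 uM ATP) in Tris acetate pH 7.5 buffer; luminescence output.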
NPC1 prom act: NPC1 promoter activation; Huh7 NPC1 promoter luciferase reporter, 24 h; 2.4% of 320,000 active; Potency, µM (top dose mostly 9.22 µM), actives largely listed as activators; also: nearly all actives have a fitted effect of over 60% in size
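NPC1 promoter–luciferase Huh7 cells; 24 h compound; luminescence.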
SMN2 splice enh: enhancers of SMN2 splice variant expression; HEK293 SMN2-luciferase splicing reporter, luminescence, 30-36 h; Potency, µM (top dose mostly 46.1 µM), actives largely listed as activators; 2.8% of 210,000 active; AID 1458; also: nearly all actives have a fitted effect of over 55% in size
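HEK293 cells carry an SMN2 […]–luciferase reporter in which exon 7 inclusion puts luciferase in frame. Cells were plated 10-12 h before compound addition, then incubated 30-36 h at 37C. ONE-Glo luminescence was read; sodium butyrate at 4.5 mM final served as control.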
Luc counter: counter-screen: inhibitors of Kinase-Glo firefly luciferase; Q27757; Kinase-Glo luciferase, ATP luminescence, 8 min; Potency, µM (highest dose often 38.3 µM), usual class: inhibitors; 0.28% of 200,000 active; also: nearly all actives have a fitted effect of over 60% in size
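Kinase-Glo luciferase light output from ATP and luciferin was measured with 10 uM ATP, within the enzyme's linear range. Buffer: 50 mM imidazole pH 7.2, 50 mM KCl, 7 mM MgCl2, 0.01% Tween 20, 0.05% BSA; luminescence read after 8 min at ambient temperature.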
Rab9 promoter act: activators of Rab9 promoter | Huh7 Rab9 promoter-luciferase reporter, luminescence, 24 h | Potency, µM (top dose mostly 9.22 µM), most hits filed as activators | 2.8% of 320,000 active | AID 485297; also: nearly all actives have a fitted effect of over 60% in size
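Promoter activation is measured as luciferase luminescence in Huh7 cells stably transfected with a Rab9 promoter–luciferase construct, following 24 h compound exposure at 37 °C and 10 min reagent incubation at ambient temperature.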
Hits are given with their value; [ ] = dose if it differs, or a comment. Compounds with a hit are over-represented: about 7.5% of the library has one in this group of screens. Calls follow the shape of the dose curve; as a rule, active = well fitted curve in the direction sought with a large enough effect; inconclusive = small, poorly fitted or top-dose-only effect, or another doubt; inactive = no such curve, though single readings can be large; an effect the other way counts as inactive or inconclusive.

How did CCn1c(C)nc2cc(C(=O)OC)ccc21 do in these assays?
ELG1 genotoxic: inactive; FLuc modulator: inactive; NPC1 prom act: inactive; Luc counter: inactive; Rab9 promoter act: inactive

What do the screens show for `CCOC(=O)c1cc(-c2ccc(OC)cc2)n(CCC(=O)Nc2nc3ccc(OCC)cc3s2)c1C`?
FLuc modulator: inactive

How did O=C(NC1CC1)C1CCCN1S(=O)(=O)c1ccc2ccccc2c1 (stereo not drawn) do in these assays?
ELG1 genotoxic: inactive; FLuc modulator: inactive; NPC1 prom act: inactive; SMN2 splice enh: 11.2µM; Luc counter: inactive; Rab9 promoter act: inactive

Results for COc1ccc(-c2nc3nc(C)cc(C)n3n2)cc1 ?
ELG1 genotoxic: inconclusive; FLuc modulator: 10.7µM; NPC1 prom act: inconclusive; SMN2 splice enh: 12.6µM; Luc counter: inactive; Rab9 promoter act: inconclusive

How did Cc1nc(C)c(-c2csc(NCc3ccccc3)n2)s1 do in these assays?
ELG1 genotoxic: inactive; FLuc modulator: inconclusive; NPC1 prom act: inactive; SMN2 splice enh: inactive; Luc counter: inactive; Rab9 promoter act: inactive

What do the screens show for `Cc1nc(NC(=O)c2ccccc2)sc1-c1csc(NCc2ccco2)n1`?
ELG1 genotoxic: inactive; FLuc modulator: 13µM; NPC1 prom act: inactive; SMN2 splice enh: inactive; Luc counter: inactive; Rab9 promoter act: inactive

Results for O=C(CSc1nc2ncccc2[nH]1)Nc1ccc2c(c1)OCO2 ?
ELG1 genotoxic: inactive; FLuc modulator: inconclusive; NPC1 prom act: inactive; Rab9 promoter act: inactive

What do the screens show for `Cc1cc2nc(-c3ccc(SCC(=O)NC(C)C)nc3)[nH]c2cc1C`?
ELG1 genotoxic: inactive; FLuc modulator: 2.1µM; NPC1 prom act: 2.8µM; SMN2 splice enh: inconclusive; Luc counter: inconclusive; Rab9 promoter act: 3.2µM

How did O=C(CCCCn1c(=O)c2ccccc2n(Cc2ccccc2Cl)c1=O)NCc1ccc2c(c1)OCO2 do in these assays?
FLuc modulator: inactive; SMN2 splice enh: inactive

How did CC(C)(C)c1ccc(C(=O)Nn2cnnc2)cc1 do in these assays?
ELG1 genotoxic: inactive; FLuc modulator: 24µM; NPC1 prom act: inactive; Rab9 promoter act: inactive

Results for CC(=O)c1cc(Cl)ccc1OCC(=O)NC1CCCC1 ?
ELG1 genotoxic: inactive; FLuc modulator: 17µM; NPC1 prom act: inconclusive; Rab9 promoter act: inconclusive

Results for CN(C(=O)Cn1ncc2c1-c1ccccc1OC2)c1ccc(Br)cc1 ?
FLuc modulator: inactive; SMN2 splice enh: inactive

How did CC(OC(=O)C1CCCCC1)C(=O)Nc1ccc(S(N)(=O)=O)cc1 (stereo not drawn) do in these assays?
ELG1 genotoxic: inactive; FLuc modulator: inactive; NPC1 prom act: inactive; Rab9 promoter act: inactive

What do the screens show for `COc1ccc(C2/C=C\CNCC(=O)N2Cc2ccc(F)cc2)cc1` (stereo not drawn)?
ELG1 genotoxic: inactive; FLuc modulator: inactive; NPC1 prom act: inactive; Rab9 promoter act: inactive

How did O=C1CN(C(=O)c2ccccc2C(F)(F)F)C(c2ccccc2)c2cc(F)ccc2N1 (stereo not drawn) do in these assays?
FLuc modulator: inactive; SMN2 splice enh: inactive

How did CCn1c(=NC(=O)c2ccc3c(c2)OCCO3)sc2c(C)ccc(OC)c21 do in these assays?
FLuc modulator: 1.9µM

Results for C=C(C)C(=O)/C=C/c1ccc(Br)cc1 ?
SMN2 splice enh: inactive; Luc counter: inactive

How did CCCCOc1ccc(CSc2n[nH]c(C)n2)cc1 do in these assays?
ELG1 genotoxic: 20.6µM; FLuc modulator: inconclusive; NPC1 prom act: inconclusive; SMN2 splice enh: 17.8µM; Luc counter: inactive; Rab9 promoter act: inconclusive

How did O=S(=O)(c1ccc(F)c(F)c1)N1CCN(S(=O)(=O)c2cccs2)CC1 do in these assays?
ELG1 genotoxic: inactive; FLuc modulator: inactive; NPC1 prom act: inactive; Rab9 promoter act: inactive

What do the screens show for `O=C(NCC(c1ccc2c(c1)OCO2)N1CCN(c2ccccc2F)CC1)c1ccccc1F` (stereo not drawn)?
FLuc modulator: inactive

What do the screens show for `CCOC(=O)CSc1nc2cc3c(cc2c(=O)n1CCCC(=O)NCCc1ccc(OC)c(OC)c1)OCO3`?
FLuc modulator: inactive

How did CC(=O)Nc1c(C(=O)O)oc2ccccc12 do in these assays?
ELG1 genotoxic: inactive; FLuc modulator: inactive; NPC1 prom act: inactive; SMN2 splice enh: inactive; Luc counter: inactive; Rab9 promoter act: inactive

Results for Cc1cc2oc(C(=O)Nc3ccc(S(=O)(=O)N4CCC(C)CC4)cc3)cc(=O)c2cc1C ?
FLuc modulator: inactive; SMN2 splice enh: inactive

What do the screens show for `O=C(/C=C/Nc1ccc(Oc2ccccc2)cc1)c1ccco1`?
ELG1 genotoxic: inconclusive; FLuc modulator: 0.85µM; NPC1 prom act: 0.63µM; Luc counter: inconclusive; Rab9 promoter act: 0.71µM

What do the screens show for `CCOc1ccc(-c2cccc(NC(=O)c3ccco3)c2)nn1`?
ELG1 genotoxic: inactive; FLuc modulator: 21µM; NPC1 prom act: inactive; Rab9 promoter act: inactive

How did COC(=O)c1ccc(/C=C/C(=O)c2cccc(OC)c2)cc1 do in these assays?
ELG1 genotoxic: inconclusive; FLuc modulator: 9.5µM; NPC1 prom act: inconclusive; SMN2 splice enh: inactive; Luc counter: inactive; Rab9 promoter act: inconclusive

What do the screens show for `O=C(O)Cn1cc(/C=N/NC(=O)c2cc3cc(Br)ccc3o2)c2ccccc21`?
ELG1 genotoxic: inactive; FLuc modulator: 12µM; NPC1 prom act: inactive; Rab9 promoter act: inactive

Results for O=C(Nc1ccc2ncccc2c1)c1ccccc1Br ?
ELG1 genotoxic: 6.5µM; FLuc modulator: 12µM; NPC1 prom act: inconclusive; Rab9 promoter act: 2.8µM

What do the screens show for `Cn1c(=O)c2c(c3ccccc31)OC(=O)CC2c1ccc(C(F)(F)F)cc1` (stereo not drawn)?
FLuc modulator: inconclusive; SMN2 splice enh: inactive

How did Cc1cc2nc(-c3ccc(SCc4ccc(C(=O)O)cc4)nc3)[nH]c2cc1C do in these assays?
ELG1 genotoxic: inconclusive; FLuc modulator: 4.3µM; NPC1 prom act: inconclusive; Luc counter: inactive; Rab9 promoter act: inconclusive

How did COc1ccccc1NC(=O)c1cc2ccccc2o/c1=N\O do in these assays?
ELG1 genotoxic: inactive; FLuc modulator: inconclusive; NPC1 prom act: inactive; SMN2 splice enh: inactive; Luc counter: inactive; Rab9 promoter act: 4µM

What do the screens show for `Cc1ccc(/C=N/NC(=O)c2ccc(N(C)S(=O)(=O)c3ccccc3)cc2)cc1`?
ELG1 genotoxic: inactive; FLuc modulator: 8.49µM; NPC1 prom act: inactive; Rab9 promoter act: inactive

How did COC(=O)c1sc(-c2ccc(C(C)(C)C)cc2)cc1NC(=O)CSCC(=O)O do in these assays?
ELG1 genotoxic: inactive; FLuc modulator: 3.4µM; NPC1 prom act: inactive; Rab9 promoter act: inactive
